Data from PubChem BioAssay (NCATS).
Values joined by “and” are separate entries in the source; they are usually repeats but may differ in a detail not shown here. Identical values can stand only once. Inconclusive results are not listed. Active and inactive are the calls of the source. Unless noted, the call rests on the fitted dose curve; in most records, active means well fitted curve in the direction sought with a large enough effect; inconclusive means small, poorly fitted or top-dose-only effect, or another doubt; inactive means no such curve, though single readings can be large; an effect the other way counts as inactive or inconclusive.

Legend:
[1] = molecular target: Protein phosphatase 1D (Homo sapiens) (UniProt O15297); assay: RapidFire Mass Spectrometry qHTS Assay for Modulators of WT P53-Induced Phosphatase 1 (WIP1) (AID 1347424);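 further: amount of dephosphorylated VEPPL-S-QETFS peptide product formed by WIP1; series mostly up to about 63 µM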
Outline: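 10 nM WIP1 preincubated with compounds 1 hr at room temperature in pH 7.5 Tris buffer with 30 mM MgCl2, 1 mM TCEP; 2 uM VEPPL-pS-QETFS phosphopeptide for 5 min, formic acid quench; dephosphorylated product quantified by RapidFire MS against labelled standard.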

[2] = molecular target: Protein phosphatase 1D (Homo sapiens) (UniProt O15297); assay: Rhodamine-PBP qHTS Assay for Modulators of WT P53-Induced Phosphatase 1 (WIP1) (AID 1347425)
Outline: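 5 nM WIP1 + 10 uM Rh-PBP, 50 mM Tris pH 7.5, 30 mM MgCl2, 1 mM TCEP, 0.1 mM EGTA, BSA; cpds pinned, 1 hr RT; + 10 uM phosphopeptide; fluorescence 1-min reads x 11 min; delta = f1 - f0.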

[3] = Primary qHTS for inhibitors of La Crosse Virus (LACV) - induced cell death in SH-SY5Y cells (AID 1508616);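 further: top concentration of the series differs between compounds; higher means more rescue of cells from virus-induced death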
Outline: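 Readout was luminescence from ATPLite 1step added after a 6-day LACV infection (0.01 MOI) of SH-SY5Y cells that had received pin-transferred compound 24 hr after seeding.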

[4] = molecular target: Calcium and integrin-binding protein 1 (Homo sapiens) (UniProt Q99828); assay: Primary qHTS for Identification of Calcium Integrin Binding Protein 1 (CIB1) Competitor (AID 1508620);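 further: GST tagged CIB1 binding a fluorescein labelled alphaIIb integrin peptide tracer; top concentration of the series differs between compounds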
Outline: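 Fluorescence polarization competition: GST-tagged CIB1 (1 uM final) preincubated with compound 15 min at room temperature, then FITC-labelled alphaIIb peptide (100 nM final) added. After 15 min at room temperature, polarization read at Ex 480/Em 540.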

[5] = Primary qHTS for small molecule stabilizers of the endoplasmic reticulum resident proteome: Secreted ER Calcium Modulated Protein (SERCaMP) assay (AID 1508630)
Outline: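 GLuc-SERCaMP-expressing SH-SY5Y cells, pretreated 16 h with compound, are challenged with thapsigargin to empty ER calcium stores; after 4 h, coelenterazine is added directly to the medium and luminescence is imaged.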

[6] = A High-Content qHTS Against Drug Library for the Identification of Small Molecules that Inhibit DYT1 Early Onset Primary Dystonia-Associated Cell Pathology (AID 1645839; calls by dose curve; further: series mostly up to about 46 µM)
Outline: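 Flp-In T-REx 293 cells with tetracycline-inducible EGFP-delE hTOR1A (WT EGFP-hTOR1A as reference), 800 cells/well; compound added with tetracycline, 48 h at 37 C. Fixed, permeabilized cells imaged; %pathology (punctate TorsinA) primary, cell count counterscreen.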

[7] = molecular target: Cytochrome P450 2D6 (Homo sapiens) (UniProt P10635); assay: Cytochrome P450 family 2 subfamily D member 6 (CYP2D6) small molecule antagonists: luciferase biochemical (cell-free) qHTS assay (AID 1645840; active means well fitted curve in the direction sought with a large enough effect in the repeat runs; an effect the other way counts as inactive or inconclusive; further: nearly all actives have a fitted effect of over 55% in size; further: potency means the concentration at half of the fitted maximal effect)
Outline: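 P450-Glo luminescent screen: recombinant CYP2D6 enzyme–proluciferin substrate mix preincubated with compound 10 min at room temperature, then NADPH regeneration added for 1 h at room temperature. Detection reagent added for 20 min; luciferin light read as relative luminescence units.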

[8] = molecular target: Cytochrome P450 2C9 (Homo sapiens) (UniProt P11712); assay: Cytochrome P450 family 2 subfamily C member 9 (CYP2C9) small molecule antagonists: luciferase biochemical (cell-free) qHTS assay (AID 1645842; active means well fitted curve in the direction sought with a large enough effect in the repeat runs; an effect the other way counts as inactive or inconclusive; further: nearly all actives have a fitted effect of over 55% in size; further: potency means the concentration at half of the fitted maximal effect)
Outline: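 Luminescence, after 20 min with luciferin detection reagent, reflected CYP2C9 turnover during a 1 h NADPH-driven reaction at 37C. Enzyme-substrate mix contained 0.4% bovine serum albumin and was preincubated with compound 10 min at room temperature.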

[9] = Primary qHTS for inhibitors of nuclear receptor binding SET domain protein 2 (NSD2) in an isogenic RCH-ACV NSD2 p.E1099K mutant (9B) (AID 1645876); further: nearly all actives have a fitted effect of over 70% in size; further: potency means the concentration at half of the fitted maximal effect
[10] = Primary qHTS for inhibitors of nuclear receptor binding SET domain protein 2 (NSD2) in an RCH-ACV wild type WT cells (2C) (AID 1645877); further: nearly all actives have a fitted effect of over 70% in size; further: potency means the concentration at half of the fitted maximal effect
[11] = molecular target: Cytochrome P450 3A4 (Homo sapiens) (UniProt P08684); assay: Cytochrome P450 family 3 subfamily A member 4 (CYP3A4) small molecule antagonists: luciferase qHTS assay (AID 1645841; active means well fitted curve in the direction sought with a large enough effect in the repeat runs; an effect the other way counts as inactive or inconclusive; further: nearly all actives have a fitted effect of over 45% in size)
Outline: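 P450-Glo CYP3A4 enzyme with proluciferin substrate preincubated 10 min with compound at room temperature, then NADPH regeneration 1 h. Luciferin detection reagent added for 20 min; luminescence recorded. Ketoconazole positive control.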

[12] = molecular target: Rap guanine nucleotide exchange factor 3 (Homo sapiens) (UniProt O95398); assay: Confirmatory qHTS for antagonist of cAMP-regulated guanine nucleotide exchange factor 3 (EPAC1) (AID 1645880); further: nearly all actives have a fitted effect of over 55% in size
Outline: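 Nucleotide exchange uses 100 nM EPAC1, 250 nM RAP1B-BODIPY-GDP and 50 uM GDP, with compounds in a concentration-titration series. After 5 min at room temperature, fluorescence (480 nm ex/540 nm em) is read every 5 min for 30 min. Data are normalized to control ATA and DMSO.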

Measured: Potency

Chain of Calcium and integrin-binding protein 1 (Homo sapiens) (Q99828 whole entry, looked up): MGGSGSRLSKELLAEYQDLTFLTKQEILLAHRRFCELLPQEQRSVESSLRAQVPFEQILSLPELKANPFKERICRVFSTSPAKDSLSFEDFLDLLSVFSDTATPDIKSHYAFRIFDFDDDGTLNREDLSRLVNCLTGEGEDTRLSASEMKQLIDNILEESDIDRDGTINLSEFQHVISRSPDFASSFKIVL
Chain of Cytochrome P450 2D6 (Homo sapiens) (P10635 whole entry, looked up): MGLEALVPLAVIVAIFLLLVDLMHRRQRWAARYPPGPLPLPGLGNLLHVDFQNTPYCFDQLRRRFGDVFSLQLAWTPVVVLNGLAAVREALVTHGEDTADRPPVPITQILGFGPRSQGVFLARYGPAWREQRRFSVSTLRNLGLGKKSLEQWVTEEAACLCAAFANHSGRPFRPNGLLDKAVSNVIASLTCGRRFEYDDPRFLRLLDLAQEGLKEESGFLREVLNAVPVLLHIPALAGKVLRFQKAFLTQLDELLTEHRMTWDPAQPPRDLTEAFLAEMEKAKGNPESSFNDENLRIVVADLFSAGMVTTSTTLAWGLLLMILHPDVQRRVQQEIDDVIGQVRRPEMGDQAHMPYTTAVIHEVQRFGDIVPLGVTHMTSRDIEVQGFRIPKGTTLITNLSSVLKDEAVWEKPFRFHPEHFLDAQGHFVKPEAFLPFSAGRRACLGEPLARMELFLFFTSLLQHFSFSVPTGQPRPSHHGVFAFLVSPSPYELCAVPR
Chain of Protein phosphatase 1D (Homo sapiens) (O15297 whole entry, looked up): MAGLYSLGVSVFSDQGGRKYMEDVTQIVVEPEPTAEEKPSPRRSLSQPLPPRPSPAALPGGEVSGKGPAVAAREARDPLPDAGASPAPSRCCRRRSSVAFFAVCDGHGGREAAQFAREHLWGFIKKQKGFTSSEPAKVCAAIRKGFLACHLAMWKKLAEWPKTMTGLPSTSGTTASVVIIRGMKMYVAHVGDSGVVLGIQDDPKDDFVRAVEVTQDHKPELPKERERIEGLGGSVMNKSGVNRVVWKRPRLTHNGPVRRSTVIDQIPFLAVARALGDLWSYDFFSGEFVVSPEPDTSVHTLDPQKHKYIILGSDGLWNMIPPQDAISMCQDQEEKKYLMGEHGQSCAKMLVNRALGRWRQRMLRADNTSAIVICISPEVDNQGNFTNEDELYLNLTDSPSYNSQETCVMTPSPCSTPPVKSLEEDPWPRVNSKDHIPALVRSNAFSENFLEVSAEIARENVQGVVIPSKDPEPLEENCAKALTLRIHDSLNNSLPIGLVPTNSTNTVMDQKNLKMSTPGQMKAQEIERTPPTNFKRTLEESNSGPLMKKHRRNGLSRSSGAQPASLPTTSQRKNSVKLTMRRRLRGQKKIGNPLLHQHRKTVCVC
Chain of Cytochrome P450 2C9 (Homo sapiens) (P11712 whole entry, looked up): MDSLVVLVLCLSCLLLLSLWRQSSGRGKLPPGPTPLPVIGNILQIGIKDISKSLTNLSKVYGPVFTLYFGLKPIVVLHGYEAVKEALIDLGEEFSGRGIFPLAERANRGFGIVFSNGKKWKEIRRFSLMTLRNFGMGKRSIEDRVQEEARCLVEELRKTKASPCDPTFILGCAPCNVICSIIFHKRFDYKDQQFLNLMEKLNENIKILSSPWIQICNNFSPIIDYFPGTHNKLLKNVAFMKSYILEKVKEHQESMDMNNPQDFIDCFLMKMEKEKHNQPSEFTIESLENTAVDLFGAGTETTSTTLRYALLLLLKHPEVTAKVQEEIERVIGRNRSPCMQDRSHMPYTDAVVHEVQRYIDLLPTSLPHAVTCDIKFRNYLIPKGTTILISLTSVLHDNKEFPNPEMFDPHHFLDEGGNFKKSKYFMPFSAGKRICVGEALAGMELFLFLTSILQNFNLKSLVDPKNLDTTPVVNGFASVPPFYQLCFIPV
Chain of Rap guanine nucleotide exchange factor 3 (Homo sapiens) (O95398 whole entry, looked up): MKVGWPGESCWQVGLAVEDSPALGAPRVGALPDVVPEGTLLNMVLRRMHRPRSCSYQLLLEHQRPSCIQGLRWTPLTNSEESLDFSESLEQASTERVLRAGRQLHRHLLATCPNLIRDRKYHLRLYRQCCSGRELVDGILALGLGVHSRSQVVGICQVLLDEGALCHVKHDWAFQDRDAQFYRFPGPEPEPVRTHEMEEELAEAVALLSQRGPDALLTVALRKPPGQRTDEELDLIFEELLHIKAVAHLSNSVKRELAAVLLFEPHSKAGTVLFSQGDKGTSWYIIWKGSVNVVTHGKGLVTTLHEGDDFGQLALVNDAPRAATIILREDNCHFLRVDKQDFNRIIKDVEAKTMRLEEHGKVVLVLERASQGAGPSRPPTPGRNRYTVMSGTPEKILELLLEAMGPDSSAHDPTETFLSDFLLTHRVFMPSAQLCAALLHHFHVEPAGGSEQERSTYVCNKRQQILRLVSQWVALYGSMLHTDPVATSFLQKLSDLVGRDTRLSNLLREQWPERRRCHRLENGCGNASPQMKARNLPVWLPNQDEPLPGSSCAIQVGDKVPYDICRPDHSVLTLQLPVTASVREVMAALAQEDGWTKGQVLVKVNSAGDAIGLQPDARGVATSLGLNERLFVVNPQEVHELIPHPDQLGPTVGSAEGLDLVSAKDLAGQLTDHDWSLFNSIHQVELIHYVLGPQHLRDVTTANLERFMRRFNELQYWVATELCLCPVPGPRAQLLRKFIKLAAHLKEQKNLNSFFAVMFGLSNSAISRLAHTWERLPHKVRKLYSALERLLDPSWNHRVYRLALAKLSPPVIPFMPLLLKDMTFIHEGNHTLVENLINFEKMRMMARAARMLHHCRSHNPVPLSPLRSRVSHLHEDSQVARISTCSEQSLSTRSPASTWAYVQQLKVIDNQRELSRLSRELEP
Chain of Cytochrome P450 3A4 (Homo sapiens) (P08684 whole entry, looked up): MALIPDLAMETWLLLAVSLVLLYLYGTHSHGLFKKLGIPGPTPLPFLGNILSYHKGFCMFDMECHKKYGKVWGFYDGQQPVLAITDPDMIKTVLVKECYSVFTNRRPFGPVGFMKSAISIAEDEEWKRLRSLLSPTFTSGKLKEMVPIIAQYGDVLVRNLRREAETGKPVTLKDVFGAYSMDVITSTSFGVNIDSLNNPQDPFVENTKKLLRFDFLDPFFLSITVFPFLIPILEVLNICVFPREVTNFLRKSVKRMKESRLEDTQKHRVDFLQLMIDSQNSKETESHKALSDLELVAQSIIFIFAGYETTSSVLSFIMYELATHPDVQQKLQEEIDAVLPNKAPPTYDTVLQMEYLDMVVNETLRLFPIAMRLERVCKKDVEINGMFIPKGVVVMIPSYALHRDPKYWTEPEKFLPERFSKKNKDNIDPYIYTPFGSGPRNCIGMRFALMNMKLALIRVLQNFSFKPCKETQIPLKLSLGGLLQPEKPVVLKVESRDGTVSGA

CCOC(=O)[C@H](CCc1ccccc1)N[C@@H](C)C(=O)N1[C@H](C(=O)O)C[C@@H]2CCC[C@@H]21
not listed: [11] | [12]
inactive: all other assays above

NCCNc1cccc2ccccc12
active: [8] 24.5 µM
inactive: [1] | [2] | [3] | [4] | [5] | [6]

Nc1nc(-c2ccccc2)c(Br)c(=O)[nH]1
not listed: [7] | [12]
inactive: all other assays above

CC(C)NCC(O)c1ccc2ccccc2c1 (stereo not drawn)
active: [7] 3.47 µM
not listed: [11] | [12]
inactive: all other assays above

CN(Cc1ccc(C(C)(C)C)cc1)Cc1cccc2ccccc12
active: [7] 0.123 µM
not listed: [8] | [11] | [12]
inactive: all other assays above

C#C[C@]1(O)CC[C@H]2[C@@H]3CCc4cc(OC)ccc4[C@H]3CC[C@@]21C
active: [8] 6.92 µM and 4.25 µM
not listed: [6] | [11] | [12]
inactive: all other assays above

CCCCCCCCCCCCCC(=O)OC(C)C
not listed: [7] | [11] | [12]
inactive: all other assays above

COc1ccc(-c2cc(C(F)F)nn2-c2ccc(S(N)(=O)=O)cc2)cc1F
inactive: [1] | [2] | [3] | [4] | [5]
active: [8] 6.17 µM

O=C(CN1CCN(Cc2ccc3c(c2)OCO3)CC1)N1c2ccccc2Sc2ccccc21
inactive: [1] | [2] | [3] | [4] | [5] | [9]
active: [7] 0.195 µM | [8] 7.76 µM

CC(CNC1CCCCC1)OC(=O)c1ccccc1 (stereo not drawn)
not listed: [7] | [8] | [11] | [12]
inactive: all other assays above

O=C1C(O)=C(O)C(=O)C(O)=C1O
not listed: [7] | [11] | [12]
inactive: all other assays above

CC(=O)OC[C@H]1O[C@@H](n2ncc(=O)[nH]c2=O)[C@H](OC(C)=O)[C@@H]1OC(C)=O
inactive: [1] | [2] | [3] | [4] | [5] | [6] | [8]

CN(C)CCOC(=O)C(c1ccccc1)C1(O)CCCC1 (stereo not drawn)
not listed: [7] | [11] | [12]
inactive: all other assays above

C#C[C@]1(O)CC[C@H]2[C@@H]3[C@H](C)CC4=C(CCC(=O)C4)[C@H]3CC[C@@]21C
active: [9] 23.7 µM | [10] 21.1 µM
inactive: [1] | [2] | [3] | [4] | [5] | [6]

CO[C@]12C[C@@H](COC(=O)c3cncc(Br)c3)CN(C)[C@@H]1Cc1cn(C)c3cccc2c13
inactive: [1] | [2] | [3] | [4] | [5] | [6] | [8]

CCOC(=O)C(C#N)=C(c1ccccc1)c1ccccc1
active: [8] 2.45 µM
not listed: [6] | [11]
inactive: all other assays above

O=C(O)CCNC(=O)c1ccccc1
not listed: [7] | [11] | [12]
inactive: all other assays above

CC(C)[C@@H]1CC[C@@H](C)CC1=O
not listed: [7] | [11] | [12]
inactive: all other assays above

CN(C)CCN1C(=O)c2ccccc2N(C)c2ccccc21
not listed: [7] | [10] | [11] | [12]
inactive: all other assays above

CC(=O)O[C@H]1C[C@@H]2CC[C@@H]3[C@H](CC[C@@]4(C)[C@H]3C[C@H]([N+]3(C)CCCCC3)[C@@H]4OC(C)=O)[C@@]2(C)C[C@@H]1N1CCCCC1
not listed: [7] | [11] | [12]
inactive: all other assays above

Cc1ncc(CO)c(C=O)c1O
not listed: [7] | [11] | [12]
inactive: all other assays above

CC(C)(C)NC[C@H](O)COc1cccc2c1CCCC2=O
not listed: [7] | [11] | [12]
inactive: all other assays above

Cl/C(=C\n1cncn1)c1ccc(Cl)cc1Cl
active: [8] 11 µM
not listed: [7] | [11]
inactive: all other assays above

CCCCC(CC)COC(=O)/C=C/c1ccc(OC)cc1 (stereo not drawn)
active: [8] 9.77 µM
not listed: [7] | [11] | [12]
inactive: all other assays above
